In PubChem BioAssay (NCATS) one finds Potency data, which are given here for 23 compounds.

Molecules are shown by their SMILES. Inconclusive results are not listed. Activity calls are given as the source filed them. The call rests on the fitted dose curve; in most records, active means well fitted curve in the direction sought with a large enough effect; inconclusive means small, poorly fitted or top-dose-only effect, or another doubt; inactive means no such curve, though single readings can be large or run the other way.
Potency means the concentration at half of the fitted maximal effect.

A short description of this experiment: qHTS for Inhibitors of the vitamin D receptor (VDR): Hit Validation using a Texas Red Assay (AID 602201). As to conditions: VDR coregulator binding, Texas Red fluorescence polarization, agonist-bound VDR ligand-binding domain; series mostly up to 57.1 µM. The procedure, abridged:
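Fluorescence polarization with 1.5 uM VDR-LBD, LG19078 and 7 nM Texas Red (final). After 2 hours at ambient temperature, read at Ex 595 nm/Em 615 nm.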
In general terms: qHTS replaces the single test concentration by a dilution series.
Take `O=C(COc1ccc(Cl)cc1)Nc1sc2c(c1C(=O)Nc1cccc(Cl)c1)CCCC2`: the Potency is 8.91 µM (active).
Next, `CCS(=O)(=O)c1ncc(Cl)c(C(=O)Nc2ccc(S(=O)(=O)N3CCCC(C)C3)cc2)n1` (stereo not drawn): 3.55 µM (active); `CC(C)c1ccc(/C=C/c2[nH]c(=O)[nH]c(=O)c2[N+](=O)[O-])cc1`: “inactive”.
With `O=[N+]([O-])c1ccc(C2=Nn3c(Cn4nnc5ccccc54)nnc3SC2)cc1`, the Potency is 25.1 µM (active).
Next, `COc1cccc(/C=C2\C(=O)N(c3cccc(C)c3)C(=O)c3ccccc32)c1`: 14.1 µM (active); `O=C(CCCSc1ccc(Cl)cc1)Nc1cc(S(=O)(=O)N2CCOCC2)ccc1O`: 7.94 µM (active); `O=C(NC1CCCCCC1)C(=S)N1CCOCC1`: “inactive”.
Next, `CS(=O)(=O)c1nc(-c2ccccc2)cc(C(F)(F)F)n1`: 10 µM (active).
The result for `Cc1ccc(C(=O)NC2(O)C(=O)c3ccccc3C2=O)cc1C` reads “inactive”.
For `COc1ccc(N2C(=O)C(Cl)=C(Oc3cccc(OC)c3)C2=O)cc1`, the Potency was 2.82 µM (active).
The result for `CN(C)c1ccc(C(=S)N2CCN(c3ccc([N+](=O)[O-])cc3)CC2)cc1` reads “inactive”.
Next, `O=C1/C(=C/c2cccnc2)CCC/C1=C\c1cccnc1`: 31.6 µM (active).
Next, `Cc1nc2ccc(N=NN(C)C)cc2[nH]1`: “inactive”; `CCN1C(=O)/C(=C\C(=O)c2cccs2)c2cc(Br)ccc21`: “inactive”.
As to `CCOC(=O)c1c(C2COc3ccccc3O2)csc1NC(=O)c1ccco1` (stereo not drawn), the Potency was 3.55 µM (active).
As for `CCCCN1C(=O)C(=Nc2cccc3cnccc23)c2ccccc21`, the Potency result was “inactive”.
As for `O=C(c1cccs1)c1no[n+]([O-])c1C(=O)c1cccs1`, the Potency was 3.55 µM (active).
Next, `COc1ccc(C)cc1N1C(=N)/C(=C2/Nc3ccccc3S2)C(c2ccccc2)C1=O` (stereo not drawn): 10 µM (active).
Next, `CC(C)(C)C1C/C(=C/c2ccccn2)C(=O)/C(=C/c2ccccn2)C1` (stereo not drawn): 3.16 µM (active); `CN1CCN(C(c2ccc(Br)cc2)c2cc(Cl)c3cccnc3c2O)CC1` (stereo not drawn): 28.2 µM (active); `CCN(CC)c1ccc(C=Nc2ccc(N(C)C)cc2)c(O)c1`: “inactive”.
The result for `CCOC(=O)CS(=O)(=O)c1nc(-c2ccccc2)cc(C(F)(F)F)n1` reads “inactive”; that for `CCSc1nnc(NC(=O)c2nc(S(=O)(=O)Cc3ccc(F)cc3)ncc2Cl)s1`, 3.16 µM (active).
